Laboratory results taken from ChEMBL document CHEMBL1201862, “PubChem BioAssay data set” (2004).
In all, about 44,000 sequences went through this assay and about 5,100 (12%) were called active. No stated cut-off is given here; in the data, active = GI50 up to about 1.1 µM and inactive = higher. What follows is part of a selection rich in actives, with near analogues and random picks from the rest. Measured potencies and affinities stand elsewhere.

tested on: MCF7

Substance | GI50 [µM]
[Bis(aminomethyl)tetramethylenesilane]tetrachloropaltinum(IV), CHEMBL2146189 | 1.64
[Bis(aminomethyl)dimethylsilane]tetrachloroplatinum(IV), CHEMBL2146190 | 2.97
SENNOSIDES, CHEMBL2108559 | 0.183
[Bis(aminomethyl)pentamethylenesilane]tetrachloropaltinum(IV), CHEMBL2146204 | 0.29
[Bis(aminomethyl)pentamethylenesilane]dichloropaltinum(II), CHEMBL2146202 | 0.249
CISPLATIN, CHEMBL11359 | 3.01
[Bis(aminomethyl)tetramethylenesilane]dichloropaltinum(II), CHEMBL2146205 | 2.22
